The structures appear in SMILES notation. In all, about 69,000 compounds went through this assay and about 420 (0.61%) showed an effect of 50% or more. For the sample, strong results were picked, then their nearest neighbours and some compounds at random.

The target in this test is T1, Histidine--tRNA ligase (Leishmania infantum) (UniProt A4I591).
T1 sequence (whole entry): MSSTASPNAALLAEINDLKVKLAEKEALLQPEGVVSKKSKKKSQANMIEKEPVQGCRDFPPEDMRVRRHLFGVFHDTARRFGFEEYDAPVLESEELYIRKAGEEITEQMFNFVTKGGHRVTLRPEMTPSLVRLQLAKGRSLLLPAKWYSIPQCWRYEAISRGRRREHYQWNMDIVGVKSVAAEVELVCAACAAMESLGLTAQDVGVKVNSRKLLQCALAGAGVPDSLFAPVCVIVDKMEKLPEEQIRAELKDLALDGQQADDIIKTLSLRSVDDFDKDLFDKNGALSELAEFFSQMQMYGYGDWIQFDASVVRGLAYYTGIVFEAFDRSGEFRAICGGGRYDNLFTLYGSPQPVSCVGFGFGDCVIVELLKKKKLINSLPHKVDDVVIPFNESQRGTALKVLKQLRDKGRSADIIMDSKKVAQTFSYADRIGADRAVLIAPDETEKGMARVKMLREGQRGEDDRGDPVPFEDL
Briefly: Leishmania infantum Histidine tRNA synthetase (LdHisRS). It counts as functional. Set-up: scale not given: in the data most compounds retested in dose-response had high values. The conditions noted are these: 30 µM.
Consider `CN1[C@H]2CC[C@@H]1CN(C(=O)c1nnc3n1CCCC3)CC2`, for which the Percent Effect is 8.89%.

As to `O=C(NC1CC1)[C@H]1C[C@H]2OCC[C@H]2N(Cc2ccc(F)cc2)C1`, the Percent Effect was found to be 2.78%. The figure for `CCn1ncc(-c2cc(C(F)(F)F)nc(N3CCC(N)CC3)n2)c1C` is 15.1%; for `COc1ccccc1CN1C(=O)O[C@@H]2CN(Cc3cccc(C)n3)C[C@@H]21` it is -1.67%. Consider `Cc1noc(C[C@@H]2COC[C@H]3CN(S(=O)(=O)C4CC4)C[C@@H]23)n1`, for which the Percent Effect turned out to be 12.8%. Turning to `O=C(c1ccco1)N1CC[C@H]2[C@H]1CCN2S(=O)(=O)C1CC1`, the Percent Effect was found to be 5.26%. The figure for `CC(C)c1cc(N2CCC(N)CC2)n2nccc2n1` is 22.9%.

Turning to `O=C(NCc1ccco1)[C@@H]1CC[C@@H]2[C@@H](CCN2Cc2ccc(F)cc2)O1`, the Percent Effect was 69.9%.

As to `Cc1nccn1-c1ccc(NS(=O)(=O)c2cnn(C)c2)cn1`, the Percent Effect is 31.3%. Turning to `O=S(=O)(c1cccnc1)N1C[C@@H]2COC[C@]2(COCC2CC2)C1`, the Percent Effect worked out at 1.75%. Take `O=C(c1cc(-c2ccco2)cs1)N1CCOCC1`: the Percent Effect stood at 25%.

For the compound `CCNC(=O)CN1CCN(c2cc(C)nc(-c3ccncc3)n2)CC1`, the Percent Effect turned out to be 30.1%. The figure for `CCC1CN(CCNC(C)=O)CCN1CCOC` (centres undefined) is 4.76%. Then `Cc1ccc(-c2noc(CN3CCc4cncnc4C3)n2)cc1`, with 25.7%.

Regarding `COc1ccc(CC(=O)N(C)c2cccnc2N(C)C)c(Cl)c1`, the Percent Effect came out at 57.1%. In the case of `NCC1Cc2cc(-c3cnccn3)cc(Cl)c2O1` (centres undefined), the Percent Effect amounted to 11%.

Turning to `COc1ccsc1C(=O)Nc1cc(Cl)c(=O)n(C)c1`, the Percent Effect was determined as 103%. `Cc1nc(CN2C(=O)CC[C@@H]3[C@H]2CCN3C(=O)C2CCCO2)cs1` (some centres undefined): the Percent Effect stood at 15.4%. In the case of `O=C1CN(C(=O)c2cc(-c3ccco3)nc3c(Cl)cccc23)CCN1`, the Percent Effect is 81.7%. Take `Cc1cnccc1-c1cnn(CCNC(=O)c2ccccn2)c1C1CC1`: the Percent Effect was found to be 4.25%. Consider `O=C(NCc1ccccn1)[C@@]12CCO[C@@H]1CCN(c1ncccn1)C2`, for which the Percent Effect was 15.4%. The figure for `COc1ccc(CN2C[C@@H]3OCCN(C)[C@@H]3C2)cc1` is 19.3%. Then `O=C1N(Cc2cccnc2)C[C@H]2CN(S(=O)(=O)c3ccccc3)CCN12`, with 13.5%. The figure for `Cn1nc2c(cc1=O)CN(Cc1nc3ccccc3c(=O)[nH]1)CC2` is 24.7%; for `O=C(c1cnccn1)N1CCN2C[C@H](OCc3ccccc3F)C[C@H]2C1` it is 1.37%. Regarding `CCn1cc(CNc2ccc(F)c(F)c2)cn1`, the Percent Effect is 3.54%. For the compound `COCCNC(=O)[C@H]1CN(c2nnc(C)s2)C[C@H]2OCC[C@@H]12`, the Percent Effect was 5.11%. The figure for `Cc1cc(N2CCC(O)CC2)nc(C)n1` is 13.7%; for `COc1ccc(C(NCc2ccc(C#N)cc2)C2CC2)cc1` (centres undefined) it is 29.1%. The figure for `Cc1ccc(N2CCCC(NCc3ccc(C)s3)C2)nn1` (centres undefined) is 12.3%. Then `O=C1[C@H]2CN(C3CCOCC3)C[C@H]2CN1Cc1cccc(F)c1`, with 19.7%; and `CC(=O)Nc1ccc2nc(CN(C)Cc3snnc3C)ccc2c1`, with 61.2%; and `COCCn1cc(NC(=O)C(C)CCc2ccccc2F)ccc1=O` (centres undefined), with 102%. Regarding `CS(=O)(=O)N[C@@H]1CN(C(=O)c2ccccn2)C[C@@H]2CCCO[C@@H]21`, the Percent Effect was found to be 15.6%. Take `Cc1nc(CN2C(=O)CC[C@@H]3[C@H]2CCN3C2CCOCC2)cs1`: the Percent Effect is 9.57%. The figure for `Cc1cc(=O)n(C)cc1NC(=O)Cc1cc(F)ccc1F` is 107%; for `COCCNC(=O)[C@H]1CN(Cc2nccs2)C[C@H]2OCC[C@@H]12` it is 15.2%; for `Cn1cccc1C(=O)NC[C@]12COC[C@H]1CN(Cc1nccs1)C2` it is 12.8%. As for `Cc1nc2ccccc2nc1CN(C)CC1CCCN1c1cccnn1` (centres undefined), the Percent Effect amounted to 34.7%.

Regarding `CN1CCO[C@@H]2CN(S(=O)(=O)c3ccc(F)cc3)CC[C@@H]2C1`, the Percent Effect was found to be 17.9%. With `Cc1nnc([C@@H]2CC[C@@H]3[C@@H](CCN3C3CCC3)O2)o1`, the Percent Effect came out at 5.26%. `OCCNc1cc(-c2nccnc2N2CCCC2)c2cc[nH]c2n1`: the Percent Effect is 62.8%.

In the case of `Cc1[nH]nc(CCC(=O)N2C[C@H]3CC[C@@H]2CN(C(=O)N(C)C)C3)c1C`, the Percent Effect amounted to 13.9%. Consider `Cn1cc(C(=O)N2CC[C@@H]3[C@@H]2CCN3c2ccccn2)cn1`, for which the Percent Effect is 16%. Then `COc1cccc(CN2CC(=O)N(c3ccccc3C)CC2C)c1OC` (centres undefined), with 38.5%; and `CN(C)CC1CN(Cc2coc(-c3cccs3)n2)CCO1` (centres undefined), with 14.9%; and `Fc1cnc(N2C[C@H]3CCC[C@@]3(COc3ccccn3)C2)nc1`, with 0%.

With `COC[C@@]12CCO[C@@H]1CCN(Cc1ccc(C)s1)C2`, the Percent Effect amounted to -2%. On to `O=C(c1ccnnc1)N1CCO[C@H]2[C@@H](OCc3cccnc3)CC[C@@H]21`, for which the Percent Effect is 25.7%. Then `Cn1cc(C(=O)N2C[C@@H]3CN(S(C)(=O)=O)CCO[C@@H]3C2)cn1`, with 7.55%; and `Nc1cc(-c2nccnc2N2CCCC2)c2cc[nH]c2n1`, with 20.2%; and `COc1ccc(CN2C[C@@H]3CN(Cc4ccncc4)C[C@@H]3C2=O)cc1`, with 13.6%. Regarding `CC(C)c1nc2cc(NC(=O)Cn3ccccc3=O)ccc2o1`, the Percent Effect was found to be 12%.

Turning to `COc1cccc(-c2n[nH]c3c2CN(C(=O)c2cc(C)n(C)n2)CC3)c1`, the Percent Effect was found to be 0%.

Source of the values: ChEMBL document CHEMBL3988442, “University of Dundee, Small-Polar-MMV Screening Library” (2021).
